Rows were chosen to be rich in hits. Some 3.4% of all compounds tested hit in one or more screens of this group.
FBW7 activator – activators of human E3 ligase FBW7 | Q969H0 | AlphaScreen FBW7–phospho-cyclin E peptide binding, activator screen | normalized activity (activation), % at 26.1 µM | 650,000 tested, 0.13% active; in the data active means normalized activity above about 1.9%;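 further: purified mutant Fbw7 with reduced substrate affinity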
MITF primary – human MITF inhibition, primary screen. inhibition, % at 2.6 µM. AlphaScreen MITF homodimerization, bead proximity signal. 650,000 tested, 0.91% active. O75030; in the data active means inhibition above about 50%
Target sequence (O75030 whole entry, looked up): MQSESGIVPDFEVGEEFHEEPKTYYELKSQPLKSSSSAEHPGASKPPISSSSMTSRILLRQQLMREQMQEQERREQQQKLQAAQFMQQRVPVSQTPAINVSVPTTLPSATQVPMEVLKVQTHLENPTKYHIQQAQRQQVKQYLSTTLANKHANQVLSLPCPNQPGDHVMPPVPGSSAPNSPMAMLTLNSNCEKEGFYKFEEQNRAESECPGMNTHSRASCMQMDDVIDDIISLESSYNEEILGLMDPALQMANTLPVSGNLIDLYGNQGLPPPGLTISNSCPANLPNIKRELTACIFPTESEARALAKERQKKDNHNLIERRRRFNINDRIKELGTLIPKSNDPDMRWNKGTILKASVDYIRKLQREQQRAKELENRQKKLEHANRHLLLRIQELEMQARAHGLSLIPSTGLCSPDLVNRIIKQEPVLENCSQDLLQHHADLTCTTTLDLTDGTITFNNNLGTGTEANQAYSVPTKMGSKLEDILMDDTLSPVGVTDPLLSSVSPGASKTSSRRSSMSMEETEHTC
GPR151 activ – human GPR151 activation; Q8TDV0; PathHunter beta-arrestin GPR151 cells, luminescence; activation, % at 11.2 µM; 650,000 tested, 1% active; in the data active means activation above about 4.9%
TEAD-YAP block – TEAD-YAP interaction inhibition; HEK-TIYL cells, TEAD-Gal4/YAP UAS-luciferase luminescence; inhibition, % at 9.12 µM; 640,000 tested, 1.4% active; in the data active means inhibition above about 32%
Large screens that a line does not name were inactive.

Cc1csc(NC2=NCCCCC2)n1	none
c1ccc(-n2cnc3c(NCc4nc5ccccc5[nH]4)nc(N4CCOCC4)nc32)cc1	TEAD-YAP block 82
Cc1ccc(N2C(=O)C(Cl)=C(Nc3cccc(O)c3)C2=O)c(C)c1	TEAD-YAP block 35.7
C=CCOc1ccc(/C=C2\SC(=S)N(CCCC(=O)O)C2=O)cc1	TEAD-YAP block 80
COc1ccccc1N=C/C(C(=O)C(F)(F)F)=C(\O)c1cccs1	TEAD-YAP block 50
Cc1ccccc1C(=O)/C(C#N)=N/Nc1c(C)n(C)n(-c2ccccc2)c1=O	MITF primary 70
Nc1ncnc(N/N=C/c2ccc(O)cc2)c1[N+](=O)[O-]	TEAD-YAP block 68
COc1cc(COCC(O)CN2CCN(c3ccc(F)cc3)CC2)cc(OC)c1OC (configuration not stated)	none
Cc1ccnc(NC(=O)C(C)N2Cc3ccccc3C2=O)c1 (configuration not stated)	TEAD-YAP block 89
CCCc1noc(-c2ccc(CC)cc2)n1	none
Cc1cc(C)c2nc3sc(C(=O)N4CCOCC4)c(N)c3cc2c1	TEAD-YAP block 36.0
CCCCc1ccc(NC(=O)/C(=C/c2ccc(Br)cc2)NC(=O)c2ccc(C)cc2)cc1	none
COc1ccc(OC)c(NC(=O)CN2C(=O)CC(c3ccco3)Sc3ccccc32)c1 (configuration not stated)	none
COc1ccc(C(CNCC(O)c2ccccc2)N(C)C)cc1 (configuration not stated)	none
COc1cc(/C=C/c2ccc(O)c(OC)c2)ccc1O	none
O=C(O)COc1ccccc1/C=C1\C(=O)NC(=O)N(c2cccc([N+](=O)[O-])c2)C1=O	MITF primary 55
Nc1cc(Br)c2c(c1)OCCO2	TEAD-YAP block 65.9
COc1ccc(CC(=O)Nc2cc3cc(-c4cnn(C)c4)ccc3cn2)cc1	TEAD-YAP block 72.2
CCOC(=O)c1[nH]c2c(c1C)C(=O)CC(c1cccs1)C2 (configuration not stated)	TEAD-YAP block 52.4
CC(=O)c1cccc(OCCCCOc2cccc(C(C)=O)c2)c1	none
O=C(NC1(c2ccccc2)CC1)c1cc(COc2ccc3ncccc3c2)on1	TEAD-YAP block 58.4
O=C(Cc1ccccc1)n1nc(-c2cccnc2)nc1NCc1ccccc1	none
NC(=O)c1ccc2c(c1)CC(c1nc3ccc(-c4ccnc(N)n4)cc3[nH]1)CO2 (configuration not stated)	none
O=C(NNC(=O)c1nn(-c2ccc(Cl)cc2)cc1O)c1ccc2ccccc2n1	MITF primary 69, TEAD-YAP block 65
CC(C)OCC(O)Cn1c(NCc2ccco2)nc2c1c(=O)[nH]c(=O)n2C (configuration not stated)	none
OCCCNc1ccc2ncc(-c3ccccc3)n2n1	TEAD-YAP block 43
O=C(COc1ccc(Br)cc1Cl)N1CCCCCC1	none
Oc1c(C(c2ccccn2)N2CCCCC2)ccc2cccnc12 (configuration not stated)	MITF primary 98.6, TEAD-YAP block 38.8
NC(=O)c1ccc(-c2nc(NCc3nc4ccccc4[nH]3)c3ncn(-c4ccsc4)c3n2)cc1	TEAD-YAP block 83
COc1ccc(-c2nc(Nc3ccc(NC(C)=O)cc3)c3ncn(-c4ccsc4)c3n2)cn1	TEAD-YAP block 51
CCOC(=O)c1c(NC(=O)CSc2nnc(CNC(=O)c3ccc([N+](=O)[O-])cc3)n2-c2cccc(C)c2)sc2c1CCC2	none
COc1ccc(N2C(N)=C(C#N)C(c3ccc(OC)c(OC)c3)C3=C2CCCC3=O)cc1 (configuration not stated)	TEAD-YAP block 62
COc1ccc(/C=C2/SC(=S)N(CCC(=O)O)C2=O)cc1	TEAD-YAP block 57.8
Cc1ccc(-c2nnn(CC(=O)N(CC(=O)NC3CCCCC3)c3ccccc3)n2)o1	none
COc1cccc(CNC(=O)c2cnc3ccc(-c4cn[nH]c4)cn23)c1	TEAD-YAP block 88
NCc1cccc(-c2cnc(N3CCOCC3)c3nccn23)c1	none
Cc1nc2cc(Cl)c([N+](=O)[O-])cc2s1	FBW7 activator 2.0
CCOC(=O)c1sc(N/N=C/c2ccc(O)cc2)nc1C	none
O=C(NCc1ccccc1)c1cc2nc(-c3ccc4c(c3)OCO4)cc(C(F)(F)F)n2n1	none
CCN1CCN(C(c2ccc(OC)cc2)c2nnnn2C(C)C)CC1 (configuration not stated)	none
CCCNc1cc(Nc2ncccn2)nc(N)n1	none
O=C(CSc1nc2[nH]ncc2c(=O)n1-c1ccccc1)Nc1ccc2c(c1)OCCO2	TEAD-YAP block 50
CCCCOC(=O)CSC1=C(C#N)C(c2ccccc2)CC(=O)N1 (configuration not stated)	TEAD-YAP block 44.6
Nc1nc(NCc2cccc(C(F)(F)F)c2)cc(-c2ccccc2)n1	TEAD-YAP block 45
c1ccc(-c2nnc(-c3ccccn3)nc2-c2ccccc2)cc1	none
Cc1ccc(-c2nc(Nc3ccccc3)s[n+]2CS(=O)(=O)c2ccccc2)cc1	TEAD-YAP block 66
CC(C)[C@H](NS(=O)(=O)/C=C/c1ccccc1)C(=O)OCC(=O)c1c[nH]c2ccccc12	none
COc1ccc(NC(=O)CN2C(=O)C3CCC(c4ccccc4)CC3C2=O)cc1 (configuration not stated)	none
COc1cc2[nH]c(=S)n(C3CC3)c(=O)c2cc1OC	none
O=C(NC1CCCCC1)c1nc(-c2ccncc2)no1	none
CCN(CC)c1ccc(NC(=S)Nc2ccc(S(N)(=O)=O)cc2)cc1	MITF primary 74
O=C(COc1cccc(Cl)c1)Nc1ccccc1[N+](=O)[O-]	TEAD-YAP block 32
COc1ccccc1C(=O)NC(=S)Nc1ccc(NC(C)=O)cc1	none
O=S(=O)(c1ccc2ccccc2c1)N1CCN(C2CCCCC2)CC1	none
O=[N+]([O-])c1cc(CN2CCc3ccccc3C2)c(O)c2ncccc12	none
COC(=O)c1ccccc1N1C(=O)C2C3c4ccccc4C(C)(c4ccccc43)C2C1=O (configuration not stated)	none
COc1ccc(COn2ccc3ccc(S(C)(=O)=O)cc32)cc1	TEAD-YAP block 42.3
Nc1ncnc(N/N=C/c2ccccc2OC(F)F)c1[N+](=O)[O-]	TEAD-YAP block 48
COc1cc2nc(CN3CCCCCCC3)[nH]c(=O)c2cc1OC	none
COc1ccc([N+](=O)[O-])cc1C1NN=C(c2ccccc2)S1 (configuration not stated)	none
c1ccc2c(c1)Cn1nc(-c3c[nH]c4ccccc34)nc1-2	TEAD-YAP block 77
O=C(Nc1cc(C(F)(F)F)cc(Cl)n1)C1COc2ccccc2O1 (configuration not stated)	FBW7 activator 1.9
CCN(CC)c1ccc(/C=C2/C(=O)NC(=S)N(Cc3ccco3)C2=O)cc1	MITF primary 75
COc1ccc2c(C)nc(N3CCC(NCCCOC(C)C)CC3)nc2c1	none
CCOC(=O)N1CCc2c(sc(NC(=O)CCOc3ccccc3)c2C#N)C1	TEAD-YAP block 38
CCCCCCOc1ccc(/C=C(\C#N)C(=O)NCC2CCCO2)cc1OC (configuration not stated)	FBW7 activator 2.0
OCCNc1nc(Nc2ccncn2)nc2c1ncn2-c1ccsc1	TEAD-YAP block 36
CC1=CC2=NC(=O)/C(=C\c3cc(C)n(-c4cccc(C)c4)c3C)C(=N)N2O1	TEAD-YAP block 50

From PubChem BioAssay
